{
  "source": "PubChem BioAssay AID504770",
  "about": "(ICCB-Longwood Screening Facility, Harvard Medical School, 2011)",
  "note": "Several values for one entry are separate records, joined by “and”; a condition that tells them apart may be missing. Equal values may be shown once. Screen size: about 130,000 compounds; about 350 (0.27%) were called active. Cut-off read from the data, not from the text of the source: active = z-score below about -2 (passing the limit was not always enough); inactive = the rest. For the sample, actives were picked, then their nearest neighbours and some compounds at random. Some compounds were tested as several samples or in several runs, with calls that do not always agree.",
  "data": [
    {"experiment": "PubChem AID 504770", "conditions": "E. coli YBA685 rctB-dependent plasmid, OD600 growth, 3 h; stronger effect = lower value", "values": [
      {"smiles": "NS(=O)(=O)c1cc(OCC(F)(F)F)ccc1OCC(F)(F)F", "z-score": "-0.85 (inactive)"},
      {"smiles": "O=S1(=O)CC(S(=O)(=O)c2ccccc2)C(S(=O)(=O)c2ccccc2)C1", "note": "(centres undefined)", "z-score": "1.15 (inactive)"},
      {"smiles": "Cc1ccccc1C(=O)N(CC#N)CC#N", "z-score": "-0.6 (inactive)"},
      {"smiles": "COC(=O)c1cc2occc2n1Cc1ccc(C)cc1", "z-score": "0.3 (inactive)"},
      {"smiles": "O=C(COC(=O)/C=C/c1cn(-c2ccccc2)nc1-c1ccccc1)NC1CC1", "z-score": "-2.45 (inactive)"},
      {"smiles": "O=C(Cn1nnc(-c2ccccc2)n1)NC(=O)NCc1ccccc1", "z-score": "-0.5 (inactive)"},
      {"smiles": "CCOc1ccc(NCc2nc3ccccc3n2C)cc1", "z-score": "0.75 (inactive)"},
      {"smiles": "N#CC(C#N)=Cc1ccc(-c2cccc(C(=O)O)c2)o1", "z-score": "1.85 (inactive)"},
      {"smiles": "CC1Cc2cc(S(=O)(=O)NCCC(=O)Nc3ccc(F)cc3F)ccc2N1C(=O)C1CC1", "note": "(centres undefined)", "z-score": "-0.8 (inactive)"},
      {"smiles": "O=C(OCN1C(=O)c2ccccc2C1=O)c1ccccc1O", "z-score": "0.65 (inactive)"},
      {"smiles": "CN(C(=O)Cn1nc(C(F)(F)F)c2c1CCC2)C1CCCCC1", "z-score": "-0.25 (inactive)"},
      {"smiles": "CCc1ccc(C(=O)CCC(=O)O)s1", "z-score": "-3.1 (active)"},
      {"smiles": "COC(=O)C(C)N(C#N)c1nc(N(C)C)nc(N(C)C)n1", "note": "(centres undefined)", "z-score": "-0.3 (inactive)"},
      {"smiles": "O=C(CSC1=NCCS1)Nc1cc(C(F)(F)F)ccc1Cl", "z-score": "-0.55 (inactive)"},
      {"smiles": "O=C1NN(c2ccc(Cl)c(Cl)c2)C(=O)/C1=C\\C=C\\c1ccccc1", "z-score": "0.25 (inactive)"},
      {"smiles": "CCc1n[nH]c(=O)c2cc3sccc3n12", "z-score": "-0.2 (inactive)"},
      {"smiles": "COc1cc(/C=C2/C(=O)Nc3cc(Cl)ccc32)cc(OC)c1O", "z-score": "0.9 (inactive)"},
      {"smiles": "Cc1oc2cc(O)ccc2c(=O)c1-c1nc2ccccc2[nH]1", "z-score": "-0.6 (inactive)"},
      {"smiles": "Clc1ccc2c(Sc3nncn3-c3ccccc3)ccnc2c1", "z-score": "0.2 (inactive)"},
      {"smiles": "O=C1CCCC2=C1C(c1ccccn1)C1=C(CCCC1=O)O2", "z-score": "-2.45 (active)"},
      {"smiles": "O=C1NC(=Nc2ccc(O)cc2)S/C1=C\\c1ccc(C(=O)O)cc1", "z-score": "-0.6 (inactive)"},
      {"smiles": "O=C(COc1c(-c2ccco2)oc2ccccc2c1=O)NCCc1ccccc1", "z-score": "0.9 (inactive)"},
      {"smiles": "CCOc1ncccc1C(=O)OCC(=O)N1C(C)CCCC1C", "note": "(centres undefined)", "z-score": "-5.9 (active)"},
      {"smiles": "CCc1cccc(NS(=O)(=O)c2cc(Br)cc3c2N(C(=O)C2CC2)CC3)c1", "z-score": "-2.9 (active)"},
      {"smiles": "N#CC1=C(N)C(C#N)(C#N)C(c2cccs2)C=C1C1CC1", "note": "(centres undefined)", "z-score": "-0.95 (inactive)"},
      {"smiles": "Cn1nc(SCC(=O)N2c3ccccc3CCc3ccccc32)sc1=S", "z-score": "-0.4 (inactive)"},
      {"smiles": "CC(C)c1c(O)c2ccccc2[nH]c1=O", "z-score": "-0.4 (inactive)"},
      {"smiles": "O=c1[nH]nc2ccccn12", "z-score": "1 (inactive)"},
      {"smiles": "Cc1ccccc1C(=O)Nc1ccccc1N1CCN(C)CC1", "z-score": "0.25 (inactive)"},
      {"smiles": "N#CC1=CN(Cc2ccccc2)C=C(/C=N/Nc2ccc(F)cc2)C1", "z-score": "-0.9 (inactive)"},
      {"smiles": "Cc1c(CCN)sc2nc(-c3ccc(Cl)cc3)nn12", "z-score": "0.25 (inactive)"},
      {"smiles": "COc1cc(OC)c(C(=O)OCC(=O)N(C)C2CCCCC2)cc1OC", "z-score": "0.65 (inactive)"},
      {"smiles": "N#CC(c1ccc(F)cc1)N1CCOCC1", "note": "(centres undefined)", "z-score": "-1.05 (inactive)"},
      {"smiles": "COc1cccc(/C=N/NC(=O)Cc2ccccc2)c1", "z-score": "-0.6 (inactive)"},
      {"smiles": "CCCCSc1nnc2c(=O)[nH]c(=O)[nH]c2n1", "z-score": "-1.6 (inactive)"},
      {"smiles": "CCC1(C)NC(=O)N(NC(=O)c2ccc(S(=O)(=O)N3CCCC3)cc2)C1=O", "note": "(centres undefined)", "z-score": "0.95 (inactive)"},
      {"smiles": "CC(C)CNC(=O)c1ccc(N(C)C)cc1", "z-score": "-1.2 (inactive)"},
      {"smiles": "CS(=O)(=O)N1CCN=C1SCc1cccnc1", "z-score": "-0.85 (inactive)"},
      {"smiles": "CC(C(=O)O)C(C(=O)O)C(C)c1ccccc1", "note": "(centres undefined)", "z-score": "-0.7 (inactive)"},
      {"smiles": "Cc1cccc(CC2(Cc3cccc(C)c3)C(=O)OC(C)(C)OC2=O)c1", "z-score": "0.1 (inactive)"},
      {"smiles": "COc1ccc(/C=N/NC(=O)c2ccccc2)cc1OC", "z-score": "0.85 (inactive)"},
      {"smiles": "O=C(COc1ccc(Cl)cc1)Nc1c(-c2ccc(F)cc2)nc2ccccn12", "z-score": "-0.15 (inactive)"},
      {"smiles": "N#CC1(C#N)C(c2ccc(Cl)c(Cl)c2)C1(C#N)C#N", "z-score": "-6.85 (active)"},
      {"smiles": "Cc1ccc(NC(=O)c2ccc3nc(N4CCOCC4)sc3c2)cc1", "z-score": "-1.3 (inactive)"},
      {"smiles": "CO/N=C(/C(=O)N[C@@H]1C(=O)N2C(C(=O)O)=C(CSc3nc(=O)c(O)nn3C)CS[C@H]12)c1csc(N)n1", "z-score": "-4.8 (active) and -2 (inactive)"},
      {"smiles": "COc1ccc(-c2nc3cc(N=Cc4cccc(OC)c4O)ccc3o2)cc1", "z-score": "0.1 (inactive)"},
      {"smiles": "Cc1nn(-c2ccccc2)c(OC(=O)c2ccc(Br)o2)c1Sc1ccccc1", "z-score": "0 (inactive)"},
      {"smiles": "O=C1c2ccc(-c3nc4ccc(Cl)cc4c(=O)o3)cc2C(=O)N1CC1CCCO1", "note": "(centres undefined)", "z-score": "-0.25 (inactive)"},
      {"smiles": "Cc1c(C(=O)NC2CCCCC2)sc2nc(-c3ccc(F)cc3)cn12", "z-score": "0.15 (inactive)"},
      {"smiles": "O=C(O)C(Cc1ccccc1)Nc1ncnc2sc3c(c12)CCC3", "note": "(centres undefined)", "z-score": "0.65 (inactive)"},
      {"smiles": "CCCOc1ccc(NC(=O)CC2SC(N)=NC2=O)cc1", "note": "(centres undefined)", "z-score": "-1.1 (inactive)"},
      {"smiles": "COc1ccc(NC(=O)C(=S)N2CCCCC2)cc1", "z-score": "-0.45 (inactive)"},
      {"smiles": "Cc1cnc(NC(=O)CSc2nc3sc4c(c3c(=O)n2C)CCCC4)s1", "z-score": "-1.2 (inactive)"},
      {"smiles": "O/N=C/c1cccc(Cl)c1", "z-score": "-0.05 (inactive)"},
      {"smiles": "CCOc1ccc(N=C2CSC(=O)N2)cc1", "z-score": "-0.95 (inactive)"},
      {"smiles": "CSc1nc(=O)n(Cc2ccccn2)c2c1CCC2", "z-score": "-0.15 (inactive)"},
      {"smiles": "CCc1nc2ccccc2n1CCO", "z-score": "0.6 (inactive)"},
      {"smiles": "CCN(CC)S(=O)(=O)c1ccc(C(=O)NCCn2c(C)cc3ccccc32)cc1", "z-score": "0.65 (inactive)"},
      {"smiles": "C=CCNc1nc(SC)nc2ccccc12", "z-score": "1.45 (inactive)"},
      {"smiles": "COc1ccc(-c2ocnc2C(=O)O)cc1", "z-score": "-0.1 (inactive)"},
      {"smiles": "O=C(NC1CCCC1)c1cc(-c2ccccc2)on1", "z-score": "0.55 (inactive)"},
      {"smiles": "COC(=O)CC1=C(C(=O)OC)C2(C(=O)N1)C(C#N)=C(N)Oc1ccccc12", "note": "(centres undefined)", "z-score": "0.45 (inactive)"},
      {"smiles": "O=c1cc(O)nc2ccccn12", "z-score": "1.45 (inactive)"},
      {"smiles": "CC1CCCC(C)N1C(=O)COC(=O)c1ccccc1I", "note": "(centres undefined)", "z-score": "1.25 (inactive)"}
    ]}
  ]
}
